# Several values for one entry are separate records, joined by “and”; a condition that tells them apart may be missing. Identical values can stand only once. Results filed as inconclusive are left out. Some structures have more than one record in an assay (separate samples or runs), and their calls can disagree. Activity calls are given as the source filed them. How the source made its calls: active means hit-call score of the fitted dose curve at least 0.9, where 1 is the maximum; inconclusive means response in the unintended direction; inactive means score below 0.9.
# Tests used:
# [1] = target: human Ephrin type-A Receptor 1 (EphA1), EPHA1 (gene 2041) (UniProt P21709); assay: NVS_ENZ_hEphA1: NovaScreen (NVS) Enzymatic Assay for human Ephrin type-A Receptor 1 (EphA1) (AID 2283158);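 further: activity is signal loss versus DMSO meaning EphA1 kinase inhibition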
# How it was run: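 Here the EphA1 protein is recombinant and the substrate fluorescent, with electrophoretic separation before fluorescence detection at 1 hour. Signal loss against DMSO defines activity; plate controls included; follow-up concentration series reach 50 uM.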
# Caspase-3 (Homo sapiens) = Caspase-3 (Homo sapiens) (UniProt P42574); assay: NVS_ENZ_hCASP3: NovaScreen (NVS) Enzymatic Assay for human Caspase 3 (CASP3) (AID 2283139)
# How it was run: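 Single-concentration screening at 25 uM in duplicate, with concentration-response follow-up to a 50 uM maximum for chemicals passing the threshold. Caspase-3 (human, E. coli-expressed) activity was read as substrate fluorescence after 1 h, with loss of signal relative to DMSO.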
# [2] = target: human Beta-secretase (BACE), BACE1 (gene 23621) (UniProt P56817); assay: NVS_ENZ_hBACE: NovaScreen (NVS) Enzymatic Assay for human Beta-secretase (BACE) (AID 2283140);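 further: hits are inhibitors that reduce fluorescent substrate signal versus DMSO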
# How it was run: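 Fluorescence intensity read-out of protease activity defines this endpoint; signal loss relative to DMSO baseline marks inhibition. Recombinant enzyme from SF9 cells, cell-free format, 1 h exposure. Single-concentration duplicate screen (25 uM) precedes concentration-series follow-up.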
# [3] = target: human Dual Specificity Protein Phosphatase 3 (DUSP3), DUSP3 (gene 1845) (UniProt P51452); assay: NVS_ENZ_hDUSP3: NovaScreen (NVS) Enzymatic Assay for human Dual Specificity Protein Phosphatase 3 (DUSP3) (AID 2283152);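 further: phosphatase activity of recombinant human DUSP3 on a fluorogenic substrate without cells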
# How it was run: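 Cell-free fluorescence-intensity enzyme activity assay with recombinant protein and substrate; loss of signal fitted relative to DMSO baseline. Primary screen in duplicate at 25 uM, actives then run in concentration series; measured 0 h after dosing.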
# [4] = target: human Esterase Plasma (ES), BCHE (gene 590) (UniProt P06276); assay: NVS_ENZ_hES: NovaScreen (NVS) Enzymatic Assay for human Esterase Plasma (ES) (AID 2283157)
# How it was run: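 Human plasma-derived enzyme, cell-free, colorimetric readout at 0.25 h. Primary screen 25 uM in duplicate; hits (e.g. ≥30% inhibition) rerun singleton up to 50 uM. DMSO = negative control/baseline.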
# [5] = target: human AKT serine/threonine Kinase 1 (AKT1), AKT1 (gene 207) (UniProt P31749); assay: NVS_ENZ_hAKT1: NovaScreen (NVS) Enzymatic Assay for human AKT serine/threonine Kinase 1 (AKT1) (AID 2283138)
# How it was run: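 Compounds were first tested in duplicate at 25 uM, and those passing a threshold such as 30% inhibition were run in concentration-response to a maximum of 50 uM. Enzyme activity was measured after 1 h by fluorescence following substrate/product mobility-shift separation.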
# [6] = target: human AKT serine/threonine Kinase 2 (AKT2), AKT2 (gene 208) (UniProt P31751); assay: NVS_ENZ_hAKT2: NovaScreen (NVS) Enzymatic Assay for human AKT serine/threonine Kinase 2 (AKT2) (AID 2283141)
# How it was run: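 Cell-free fluorescence/electrophoretic mobility shift readout of recombinant human AKT2 activity, 1 h after chemical dosing. Duplicate primary screen at 25 uM, then singleton concentration-response up to 50 uM; loss of signal versus DMSO baseline.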
# CDK2 (gene 1017) = CDK2 (gene 1017) (UniProt P24941); assay: NVS_ENZ_hCDK2: NovaScreen (NVS) Enzymatic Assay for human Cyclin-Cependent Kinase 2 (CDK2) (AID 2283144)
# How it was run: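 Compounds screened in duplicate at 25 uM, then in singleton concentration-response to a maximum of 50 uM, against recombinant CDK2; kinase activity read 1 hr after dosing by fluorescence with mobility-shift separation of substrate and product.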
# [7] = target: human Casein Kinase 1-delta (CK1D), CSNK1D (gene 1453) (UniProt P48730); assay: NVS_ENZ_hCK1D: NovaScreen (NVS) Enzymatic Assay for human Casein Kinase 1-delta (CK1D) (AID 2283148)
# How it was run: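 Recombinant human CK1-delta, cell-free; fluorescent substrate with electrophoretic mobility-shift separation of product, read 1 h after dosing. Single 25 uM duplicate screen, then concentration-response up to 50 uM; loss of signal vs DMSO.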
# [8] = target: human Colony Stimulating Factor 1 Receptor (CSF1R), CSF1R (gene 1436) (UniProt P07333); assay: NVS_ENZ_hCSF1R: NovaScreen (NVS) Enzymatic Assay for human Colony Stimulating Factor 1 Receptor (CSF1R) (AID 2283150)
# How it was run: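 Compounds screened in duplicate at 25 uM, then concentration-response (top 50 uM) for those passing threshold such as 30% inhibition; recombinant CSF1R activity measured 1 h post-dosing via fluorescent substrate/product mobility-shift separation, loss of signal versus DMSO.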
# [9] = target: human FYN Proto-Oncogene, Src family Tyrosine Kinase (Fyn), FYN (gene 2534) (UniProt P06241); assay: NVS_ENZ_hFyn: NovaScreen (NVS) Enzymatic Assay for human FYN Proto-Oncogene, Src family Tyrosine Kinase (Fyn) (AID 2283161)
# How it was run: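 Cell-free kinase activity read by fluorescence after mobility-shift separation of substrate and product, 1 h post-dose. Initial single concentration 25 uM in duplicate, then concentration-response follow-up; DMSO baseline.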
# [10] = target: human Insulin Receptor (InsR), INSR (gene 3643) (UniProt P06213); assay: NVS_ENZ_hInsR: NovaScreen (NVS) Enzymatic Assay for human Insulin Receptor (InsR) (AID 2283168)
# How it was run: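 Cell-free enzyme assay read 1 h post-dose by fluorescence after substrate/product mobility-shift separation. Duplicate 25 uM primary screen, then singleton concentration-response up to 50 uM for compounds passing threshold; loss of signal vs DMSO.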
# [11] = target: human Janus Kinase 2 (Jak2), JAK2 (gene 3717) (UniProt O60674); assay: NVS_ENZ_hJak2: NovaScreen (NVS) Enzymatic Assay for human Janus Kinase 2 (Jak2) (AID 2283169)
# How it was run: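 Single-point duplicate screen at 25 uM, with hits run in concentration series to a 50 uM top dose. Substrate-product separation by mobility shift with fluorescence detection, 1 h post-dosing; DMSO baseline.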
# [12] = target: Mitogen-activated protein kinase 3 (Homo sapiens) (UniProt P27361); assay: NVS_ENZ_hMAPK3: NovaScreen (NVS) Enzymatic Assay for human Mitogen-Activated Protein Kinase 3 (MAPK 3) (AID 2283177)
# How it was run: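 Chemicals were first tested in duplicate at 25 uM, with hits re-run as concentration series (max 50 uM). Recombinant enzyme activity, measured 1 h post-dose in a cell-free format, was read by fluorescence/mobility shift relative to DMSO.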
# [13] = target: human Caspase 8 (CASP8), CASP8 (gene 841) (UniProt Q14790); assay: NVS_ENZ_hCASP8: NovaScreen (NVS) Enzymatic Assay for human Caspase 8 (CASP8) (AID 2283146)
# How it was run: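 The primary screen tested compounds in duplicate at a single 25 uM concentration, with actives followed up in concentration series. Activity of recombinant (E. coli) protease was measured by fluorescence 1 h post-dose, as signal loss against DMSO.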
# [14] = target: human Elastase, ELANE (gene 1991) (UniProt P08246); assay: NVS_ENZ_hElastase: NovaScreen (NVS) Enzymatic Assay for human Elastase (AID 2283153)
# How it was run: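 Concentration-response to 50 uM max, run singly for chemicals passing a threshold (e.g., 30% inhibition) in a duplicate 25 uM single-point screen. Neutrophil-derived human elastase, absorbance read-out of enzyme activity at 1.5 h; DMSO baseline.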
# [15] = target: human Caspase 5 (CASP5), CASP5 (gene 838) (UniProt P51878); assay: NVS_ENZ_hCASP5: NovaScreen (NVS) Enzymatic Assay for human Caspase 5 (CASP5) (AID 2283137)
# How it was run: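 Chemicals were first tested in duplicate at 25 uM against recombinant caspase 5 from E. coli. Activity was read by fluorescence intensity 2 hours after dosing. Those passing a preset inhibition threshold were retested in singleton concentration-response up to 50 uM.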
# [16] = target: rat CYP3A2, Cyp3a2 (gene 266682) (UniProt P05183); assay: NVS_ADME_rCYP3A2: NovaScreen (NVS) CYP450-related Enzyme Activity (ADME) Assay for rat CYP3A2 (AID 2283128)
# How it was run: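 Fluorescence readout of extracted rat CYP3A2 activity 0.5 h post-dose, acetonitrile as negative control. Single-point testing in duplicate at 10 uM, followed by concentration series to a 20 uM maximum for actives.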
# [17] = target: Glycogen synthase kinase-3 beta (Homo sapiens) (UniProt P49841); assay: NVS_ENZ_hGSK3b: NovaScreen (NVS) Enzymatic Assay for human Glycogen Synthase Kinase-3 beta (GSK3b) (AID 2283165)
# How it was run: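 Recombinant enzyme with specific fluorescent substrate, 1 h, product separated by electrophoretic mobility shift. Primary duplicate screen at 25 uM; actives (e.g. 30% inhibition) followed in singleton concentration-response to 50 uM. Signal loss fitted versus DMSO.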
# [18] = target: Histone deacetylase 3 (Homo sapiens) (UniProt O15379); assay: NVS_ENZ_hHDAC3: NovaScreen (NVS) Enzymatic Assay for human Histone Deacetylase 3 (HDAC3) (AID 2283163)
# How it was run: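 Cell-free enzyme format: loss of fluorescent product after mobility-shift separation, 1 h incubation, recombinant human HDAC3. Single 25 uM duplicate screen first, then concentration series to a 50 uM top for hits; DMSO as baseline.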
# Sequence of human Esterase Plasma (ES), BCHE (gene 590) (P06276 whole entry, looked up): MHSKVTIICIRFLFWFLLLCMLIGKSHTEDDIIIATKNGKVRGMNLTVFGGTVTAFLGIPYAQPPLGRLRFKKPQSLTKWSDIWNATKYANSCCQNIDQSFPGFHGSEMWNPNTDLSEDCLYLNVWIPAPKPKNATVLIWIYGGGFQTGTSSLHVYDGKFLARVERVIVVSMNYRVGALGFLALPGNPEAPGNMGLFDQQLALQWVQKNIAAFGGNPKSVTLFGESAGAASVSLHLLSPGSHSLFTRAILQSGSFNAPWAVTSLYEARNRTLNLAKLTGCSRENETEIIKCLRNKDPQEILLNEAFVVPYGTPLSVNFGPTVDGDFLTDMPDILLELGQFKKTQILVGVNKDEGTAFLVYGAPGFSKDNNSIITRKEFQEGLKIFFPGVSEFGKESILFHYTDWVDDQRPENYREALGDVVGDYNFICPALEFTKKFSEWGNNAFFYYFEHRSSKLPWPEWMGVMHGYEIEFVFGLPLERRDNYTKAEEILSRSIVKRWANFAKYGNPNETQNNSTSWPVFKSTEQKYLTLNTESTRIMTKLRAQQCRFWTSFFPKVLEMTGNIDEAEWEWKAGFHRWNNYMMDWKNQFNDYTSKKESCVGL
# Sequence of rat CYP3A2, Cyp3a2 (gene 266682) (P05183 whole entry, looked up): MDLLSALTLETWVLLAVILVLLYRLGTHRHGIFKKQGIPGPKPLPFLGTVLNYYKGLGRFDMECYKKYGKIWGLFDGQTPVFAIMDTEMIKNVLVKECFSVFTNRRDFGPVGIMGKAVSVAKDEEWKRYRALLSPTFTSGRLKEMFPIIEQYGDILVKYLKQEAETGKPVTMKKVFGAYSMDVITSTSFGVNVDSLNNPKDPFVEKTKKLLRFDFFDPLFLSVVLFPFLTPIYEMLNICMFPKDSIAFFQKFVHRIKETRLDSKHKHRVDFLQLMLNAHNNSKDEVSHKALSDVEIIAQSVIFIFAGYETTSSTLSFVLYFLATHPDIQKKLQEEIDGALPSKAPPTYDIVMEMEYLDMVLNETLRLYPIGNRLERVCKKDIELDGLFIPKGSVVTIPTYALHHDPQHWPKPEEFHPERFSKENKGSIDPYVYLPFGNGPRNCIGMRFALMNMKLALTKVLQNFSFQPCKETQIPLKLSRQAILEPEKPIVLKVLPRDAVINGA
# Sequence of human Caspase 5 (CASP5), CASP5 (gene 838) (P51878 whole entry, looked up): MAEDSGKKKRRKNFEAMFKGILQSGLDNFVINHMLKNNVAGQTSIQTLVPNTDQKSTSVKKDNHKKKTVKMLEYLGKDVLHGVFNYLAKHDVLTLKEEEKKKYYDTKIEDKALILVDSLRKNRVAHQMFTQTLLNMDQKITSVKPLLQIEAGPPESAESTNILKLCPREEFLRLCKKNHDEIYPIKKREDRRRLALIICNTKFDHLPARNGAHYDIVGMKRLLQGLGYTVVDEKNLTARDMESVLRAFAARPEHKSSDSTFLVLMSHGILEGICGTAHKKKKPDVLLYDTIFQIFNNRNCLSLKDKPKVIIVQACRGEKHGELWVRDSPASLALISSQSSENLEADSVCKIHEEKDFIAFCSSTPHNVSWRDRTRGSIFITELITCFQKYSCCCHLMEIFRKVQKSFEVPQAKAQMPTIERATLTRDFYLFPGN
# Sequence of human AKT serine/threonine Kinase 1 (AKT1), AKT1 (gene 207) (P31749 whole entry, looked up): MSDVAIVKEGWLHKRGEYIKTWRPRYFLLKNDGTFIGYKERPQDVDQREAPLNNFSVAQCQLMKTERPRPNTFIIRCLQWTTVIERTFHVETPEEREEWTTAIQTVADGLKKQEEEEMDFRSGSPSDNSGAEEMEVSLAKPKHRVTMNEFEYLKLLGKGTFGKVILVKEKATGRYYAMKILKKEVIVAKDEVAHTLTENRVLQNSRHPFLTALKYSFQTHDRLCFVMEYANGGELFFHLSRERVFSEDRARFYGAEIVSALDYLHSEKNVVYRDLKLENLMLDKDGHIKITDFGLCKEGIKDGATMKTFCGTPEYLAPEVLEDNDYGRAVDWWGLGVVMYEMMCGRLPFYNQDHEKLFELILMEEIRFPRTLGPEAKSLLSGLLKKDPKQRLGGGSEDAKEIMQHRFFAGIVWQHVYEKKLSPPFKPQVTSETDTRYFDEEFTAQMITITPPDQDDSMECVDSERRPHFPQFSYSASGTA
# Sequence of human Dual Specificity Protein Phosphatase 3 (DUSP3), DUSP3 (gene 1845) (P51452 whole entry, looked up): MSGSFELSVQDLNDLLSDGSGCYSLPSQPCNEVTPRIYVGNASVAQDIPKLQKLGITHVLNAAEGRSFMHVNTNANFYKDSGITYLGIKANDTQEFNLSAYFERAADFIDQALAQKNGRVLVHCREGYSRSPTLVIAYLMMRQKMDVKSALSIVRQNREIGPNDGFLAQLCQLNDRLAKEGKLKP
# Sequence of human Ephrin type-A Receptor 1 (EphA1), EPHA1 (gene 2041) (P21709 whole entry, looked up): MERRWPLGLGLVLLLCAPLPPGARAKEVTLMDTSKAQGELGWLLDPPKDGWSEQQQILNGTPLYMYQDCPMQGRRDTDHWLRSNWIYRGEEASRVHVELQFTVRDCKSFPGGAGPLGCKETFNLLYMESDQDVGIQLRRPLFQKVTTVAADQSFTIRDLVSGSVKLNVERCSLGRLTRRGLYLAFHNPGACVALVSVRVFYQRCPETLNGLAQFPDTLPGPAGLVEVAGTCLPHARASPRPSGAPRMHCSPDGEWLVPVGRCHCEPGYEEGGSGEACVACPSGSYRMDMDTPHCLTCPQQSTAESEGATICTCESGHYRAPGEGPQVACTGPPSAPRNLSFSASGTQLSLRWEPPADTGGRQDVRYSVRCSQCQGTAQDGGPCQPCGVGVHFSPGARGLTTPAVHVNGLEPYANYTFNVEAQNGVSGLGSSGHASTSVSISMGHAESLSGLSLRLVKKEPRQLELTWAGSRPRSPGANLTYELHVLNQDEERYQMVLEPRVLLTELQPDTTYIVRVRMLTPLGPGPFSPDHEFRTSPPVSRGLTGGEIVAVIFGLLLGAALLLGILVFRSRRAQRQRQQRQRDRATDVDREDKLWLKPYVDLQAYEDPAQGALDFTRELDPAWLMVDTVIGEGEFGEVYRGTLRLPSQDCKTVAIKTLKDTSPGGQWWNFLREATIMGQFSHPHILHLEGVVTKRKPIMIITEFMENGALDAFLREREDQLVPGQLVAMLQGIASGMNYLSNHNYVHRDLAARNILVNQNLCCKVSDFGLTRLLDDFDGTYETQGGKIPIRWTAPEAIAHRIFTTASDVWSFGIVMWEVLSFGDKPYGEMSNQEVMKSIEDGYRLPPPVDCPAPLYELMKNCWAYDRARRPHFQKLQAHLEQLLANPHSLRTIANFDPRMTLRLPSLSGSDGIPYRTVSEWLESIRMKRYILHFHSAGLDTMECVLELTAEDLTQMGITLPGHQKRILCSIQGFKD
# Sequence of human Beta-secretase (BACE), BACE1 (gene 23621) (P56817 whole entry, looked up): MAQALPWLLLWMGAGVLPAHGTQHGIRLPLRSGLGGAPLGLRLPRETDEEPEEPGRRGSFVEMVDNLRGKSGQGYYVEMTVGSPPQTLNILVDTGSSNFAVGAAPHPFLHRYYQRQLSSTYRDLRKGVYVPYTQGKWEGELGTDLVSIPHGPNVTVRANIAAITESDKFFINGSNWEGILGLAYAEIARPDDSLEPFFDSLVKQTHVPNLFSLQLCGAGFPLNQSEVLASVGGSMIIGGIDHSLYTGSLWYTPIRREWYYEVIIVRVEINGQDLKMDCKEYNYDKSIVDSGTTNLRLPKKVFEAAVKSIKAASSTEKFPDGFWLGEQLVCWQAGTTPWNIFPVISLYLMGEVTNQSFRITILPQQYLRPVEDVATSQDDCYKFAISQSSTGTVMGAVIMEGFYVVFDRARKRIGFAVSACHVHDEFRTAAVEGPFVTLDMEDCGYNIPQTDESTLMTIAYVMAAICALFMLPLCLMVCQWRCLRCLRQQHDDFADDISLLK
# Sequence of human Casein Kinase 1-delta (CK1D), CSNK1D (gene 1453) (P48730 whole entry, looked up): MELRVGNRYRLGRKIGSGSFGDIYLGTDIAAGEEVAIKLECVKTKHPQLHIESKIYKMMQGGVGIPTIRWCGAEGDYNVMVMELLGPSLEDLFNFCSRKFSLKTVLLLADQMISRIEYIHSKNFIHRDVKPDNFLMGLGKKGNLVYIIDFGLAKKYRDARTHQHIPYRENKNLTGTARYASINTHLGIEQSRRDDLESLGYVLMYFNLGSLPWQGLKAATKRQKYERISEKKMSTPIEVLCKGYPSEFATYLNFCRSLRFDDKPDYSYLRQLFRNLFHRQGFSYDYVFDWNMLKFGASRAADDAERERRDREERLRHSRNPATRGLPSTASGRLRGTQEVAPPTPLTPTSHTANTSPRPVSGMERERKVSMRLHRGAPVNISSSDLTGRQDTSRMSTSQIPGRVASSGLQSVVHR
# Sequence of human AKT serine/threonine Kinase 2 (AKT2), AKT2 (gene 208) (P31751 whole entry, looked up): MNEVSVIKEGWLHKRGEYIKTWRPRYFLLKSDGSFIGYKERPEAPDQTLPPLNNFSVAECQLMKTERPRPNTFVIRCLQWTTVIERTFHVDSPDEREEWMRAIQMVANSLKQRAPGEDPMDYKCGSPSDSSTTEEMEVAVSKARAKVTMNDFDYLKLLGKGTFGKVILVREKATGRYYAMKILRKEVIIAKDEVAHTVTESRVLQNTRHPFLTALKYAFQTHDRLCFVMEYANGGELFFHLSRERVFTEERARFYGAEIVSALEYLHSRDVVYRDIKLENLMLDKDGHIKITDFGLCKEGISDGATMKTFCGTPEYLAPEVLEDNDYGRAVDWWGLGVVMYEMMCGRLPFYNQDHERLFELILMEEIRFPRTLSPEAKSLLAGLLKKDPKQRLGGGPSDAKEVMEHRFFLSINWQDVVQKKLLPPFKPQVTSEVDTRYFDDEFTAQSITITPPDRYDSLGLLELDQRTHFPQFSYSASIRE
# Sequence of Glycogen synthase kinase-3 beta (Homo sapiens) (P49841 whole entry, looked up): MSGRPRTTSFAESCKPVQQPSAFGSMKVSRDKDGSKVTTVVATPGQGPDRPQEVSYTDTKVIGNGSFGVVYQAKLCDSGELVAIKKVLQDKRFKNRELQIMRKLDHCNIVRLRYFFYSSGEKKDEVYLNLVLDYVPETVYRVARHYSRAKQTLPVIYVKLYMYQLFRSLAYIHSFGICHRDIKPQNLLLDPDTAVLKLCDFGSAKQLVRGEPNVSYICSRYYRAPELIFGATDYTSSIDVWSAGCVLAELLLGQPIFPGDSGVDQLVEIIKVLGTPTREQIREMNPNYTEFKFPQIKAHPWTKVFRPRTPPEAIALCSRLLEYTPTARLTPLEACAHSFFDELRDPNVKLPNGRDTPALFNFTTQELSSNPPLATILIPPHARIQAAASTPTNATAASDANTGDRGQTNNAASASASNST
structure (smiles),measurement,setting,value
CC(CO)(CO)[N+](=O)[O-],outcome,[1],inactive
CC(C)OB(OC(C)C)OC(C)C,outcome,[1],inactive
CCOC(=O)C(=O)OCC,outcome,[1],inactive
CCCCCCCC1CCCC1=O (stereo not given),outcome,[1],inactive
CCCCOCCOCCO,outcome,Caspase-3 (Homo sapiens),inactive
O=C1OC2(c3ccc(O)cc3Oc3cc(O)ccc32)c2ccccc21,AC50,[2],7.41 µM (active)
same,AC50,[3],23.6 µM (active)
same,outcome,[4],inactive
CC(=O)CCC=C(C)CCC=C(C)C,outcome,[2],inactive
CC/C(=C(\c1ccccc1)c1ccc(OCCN(C)C)cc1)c1ccccc1,AC50,[5],33.4 µM (active)
same,outcome,[5],inactive
same,outcome,[2],inactive
same,outcome,[6],inactive
same,outcome,CDK2 (gene 1017),inactive
same,outcome,[7],inactive
same,outcome,[8],inactive
same,outcome,[3],inactive
same,outcome,[1],inactive
same,AC50,[9],22.9 µM (active)
same,outcome,[10],inactive
same,AC50,[11],11.1 µM (active)
same,outcome,[12],inactive
CC(=O)C1C(=O)C=C(C)OC1=O (stereo not given),AC50,[1],39.1 µM (active)
NC(=O)NC(N)=O,AC50,[3],25 µM (active)
same,outcome,[1],inactive
c1ccc(Sc2ccccc2)cc1,outcome,[1],inactive
O=C(c1ccc(OCCN2CCCCC2)cc1)c1c(-c2ccc(O)cc2)sc2cc(O)ccc12,outcome,[5],inactive
same,AC50,[2],15.3 µM (active)
same,outcome,[13],inactive
same,outcome,[7],inactive
same,AC50,[3],12.6 µM (active)
same,AC50,[14],21 µM (active)
same,outcome,[4],inactive
same,outcome,[1],inactive
same,AC50,[9],35.6 µM (active)
same,AC50,[11],25 µM (active)
N#CCCNCCC#N,AC50,[1],21.8 µM (active)
N#CCCCC(C#N)CCC#N (stereo not given),outcome,[1],inactive
CCCCCCCCOC(C)=O,AC50,[3],25 µM (active)
Cc1cc(N)n(-c2ccccc2)n1,outcome,[1],inactive
Cc1ccc(C(C)(C)O)cc1,AC50,[1],44.3 µM (active)
O=[N+]([O-])c1cc(N(CCO)CCO)ccc1NCCO,AC50,[15],8.66 µM (active)
CCC(CC)CO,outcome,[1],inactive
C=C(C)C(=O)OCCC[Si](OC)(OC)OC,AC50,[1],25 µM (active)
C#C[C@]1(O)CC[C@H]2[C@@H]3CCc4cc(O)ccc4[C@H]3CC[C@@]21C,AC50,[16],1.2 µM (active) and 2.59 µM (active) and 1.12 µM (active)
same,outcome,[5],inactive
NC(=O)c1c(Cl)cccc1Cl,outcome,[1],inactive
CC1=CC(C)C(C=O)C(C)C1 (stereo not given) (tested in a mixture with another compound),outcome,[2],inactive
C=C(C)C(N)=O,outcome,[5],inactive
same,outcome,[17],inactive
C1COCO1,outcome,[1],inactive
Nc1ccc(N)c([N+](=O)[O-])c1,AC50,[15],8.68 µM (active) and 13.7 µM (active)
same,outcome,[1],inactive
C[C@]12CC[C@@H]3c4ccc(O)cc4CC[C@H]3[C@@H]1CC[C@@H]2O,AC50,[16],1.48 µM (active)
same,outcome,[6],inactive
same,outcome,[18],inactive
CCOC(=O)C=Cc1ccccc1,outcome,[1],inactive
CC/C=C\C#N,AC50,[3],40.4 µM (active)
same,outcome,[4],inactive
CC1(C)CC(=O)CC(C)(C)N1,outcome,[1],inactive

# From PubChem BioAssay (EPA / NIEHS)
